{
  "source": "ChEMBL document CHEMBL1201862",
  "about": "“PubChem BioAssay data set” (2004)",
  "note": "Out of some 400,000 compounds screened, about 2,100 (0.53%) were called active. Roughly 14% stayed inconclusive and do not appear here. How the calls were made is not given here. Many of the other results were omitted from the sample, so actives are more common in it than they were.",
  "data": [
    {"target": "Ataxin-2 (Homo sapiens) (UniProt Q99700)", "sequence (Q99700 whole entry)": "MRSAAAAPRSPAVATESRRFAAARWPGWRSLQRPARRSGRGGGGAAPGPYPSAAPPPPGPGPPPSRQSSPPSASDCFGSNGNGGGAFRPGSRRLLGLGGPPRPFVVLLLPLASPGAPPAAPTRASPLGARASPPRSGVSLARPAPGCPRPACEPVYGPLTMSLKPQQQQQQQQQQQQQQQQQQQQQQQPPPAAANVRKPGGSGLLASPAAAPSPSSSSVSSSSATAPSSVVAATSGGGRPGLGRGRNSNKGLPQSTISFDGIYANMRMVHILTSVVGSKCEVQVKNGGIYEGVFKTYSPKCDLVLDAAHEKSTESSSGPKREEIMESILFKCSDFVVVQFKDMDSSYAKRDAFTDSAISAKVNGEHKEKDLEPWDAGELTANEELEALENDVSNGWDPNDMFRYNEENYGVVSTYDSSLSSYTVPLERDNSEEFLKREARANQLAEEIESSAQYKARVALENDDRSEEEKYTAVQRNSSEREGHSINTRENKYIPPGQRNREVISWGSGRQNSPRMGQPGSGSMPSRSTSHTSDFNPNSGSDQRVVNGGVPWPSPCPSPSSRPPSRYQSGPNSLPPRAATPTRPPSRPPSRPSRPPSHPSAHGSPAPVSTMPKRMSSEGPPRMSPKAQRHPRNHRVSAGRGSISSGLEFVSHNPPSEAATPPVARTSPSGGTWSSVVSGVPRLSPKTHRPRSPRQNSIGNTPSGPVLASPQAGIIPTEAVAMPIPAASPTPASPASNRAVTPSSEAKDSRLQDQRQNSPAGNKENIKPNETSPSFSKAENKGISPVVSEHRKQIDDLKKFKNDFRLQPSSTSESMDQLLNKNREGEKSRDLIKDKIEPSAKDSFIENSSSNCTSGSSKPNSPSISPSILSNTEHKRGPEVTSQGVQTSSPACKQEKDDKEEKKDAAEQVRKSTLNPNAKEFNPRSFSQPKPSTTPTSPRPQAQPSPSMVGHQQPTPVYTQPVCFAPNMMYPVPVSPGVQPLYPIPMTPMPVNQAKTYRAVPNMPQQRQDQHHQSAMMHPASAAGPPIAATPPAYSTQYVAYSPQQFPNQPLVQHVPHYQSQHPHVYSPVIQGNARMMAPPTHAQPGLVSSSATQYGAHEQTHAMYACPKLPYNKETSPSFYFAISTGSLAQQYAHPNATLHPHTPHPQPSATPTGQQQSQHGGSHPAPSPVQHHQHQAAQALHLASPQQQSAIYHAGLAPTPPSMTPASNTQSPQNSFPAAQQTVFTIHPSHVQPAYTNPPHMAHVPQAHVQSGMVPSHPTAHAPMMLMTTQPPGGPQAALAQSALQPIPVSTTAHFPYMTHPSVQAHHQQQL", "assay": "qHTS for Inhibitors of ATXN expression.", "assay_type": "functional", "values": [
      {"molecule": "O=c1c2ccccc2[nH]c(=S)n1Cc1ccc2c(c1)OCO2", "Potency": "inactive"},
      {"molecule": "Clc1ccc2c(SCC3CO3)c3ccccc3nc2c1", "note": "(centres undefined)", "Potency": "23.8 µM (active)"},
      {"molecule": "CC[C@@H](C)[C@H](CN[C@H](CNC)C(C)C)NC[C@@H](C)c1ccc(CC(C)C)cc1", "Potency": "22.4 µM (active)"},
      {"molecule": "Cn1c(-c2c(N)n(CCCc3ccccc3)c3nc4ccccc4nc23)nc2ccccc21", "Potency": "inactive"},
      {"molecule": "CCN(C(=O)c1cc2c(=O)n3ccccc3nc2s1)C1CCCCC1", "Potency": "inactive"},
      {"molecule": "Cc1nc(C/C(=N\\N)c2ccc(O)cc2O)cs1", "Potency": "inactive"},
      {"molecule": "CC(OC(=O)c1ccc(-n2cnnn2)cc1)C(=O)Nc1ccccc1[N+](=O)[O-]", "note": "(centres undefined)", "Potency": "inactive"},
      {"molecule": "CC(=O)Nc1cc(OC(C)=O)c2nonc2c1OC(C)=O", "Potency": "39.8 µM (active)"},
      {"molecule": "CC(=O)c1ccc(Nc2cc(C)nc3c(C)cc(C)cc23)cc1", "Potency": "29.9 µM (active)"},
      {"molecule": "Nc1c2ccccc2nc2ccccc12", "Potency": "inactive"},
      {"molecule": "COc1cccc2sc3cc(NCc4ccc(C)o4)ccc3c(=O)c12", "Potency": "inactive"},
      {"molecule": "O=C(O)c1ccccc1-c1ccc(C=c2sc3nc4cc(Br)cnc4n3c2=O)o1", "Potency": "inactive"},
      {"molecule": "Cc1c(Cc2ccccc2)sc(/N=C/c2ccc3ccccc3c2)c1C(N)=O", "Potency": "inactive"},
      {"molecule": "CCCn1c(=N)c(C(=O)NCc2cccnc2)cc2c(=O)n3cc(C)ccc3nc21", "Potency": "inactive"},
      {"molecule": "CC1CCc2nc(/C(C#N)=C/c3cccnc3)sc2C1", "note": "(centres undefined)", "Potency": "inactive"},
      {"molecule": "Cc1nc(Sc2ccc(Cl)cc2)c(C#N)c(C)c1[N+](=O)[O-]", "Potency": "inactive"},
      {"molecule": "CCC(C(=O)NCCc1ccccc1)c1ccccc1", "note": "(centres undefined)", "Potency": "inactive"},
      {"molecule": "C1=C(c2ccc(-c3ccccc3)cc2)Nc2ncnn2C1c1ccco1", "note": "(centres undefined)", "Potency": "inactive"},
      {"molecule": "CCN1C(=O)c2cccc3c(S(=O)(=O)NCc4cccnc4)ccc1c23", "Potency": "inactive"},
      {"molecule": "CCSc1ccc(-c2nn(-c3ccccc3)cc2/C=C(/C#N)C(=O)NC)cc1", "Potency": "inactive"},
      {"molecule": "O=C(O)c1c2c(nc3ccccc13)/C(=C/c1ccc(O)cc1)CC2", "Potency": "inactive"},
      {"molecule": "O=C(Cc1ccc(Cl)cc1)NCCc1ccc(F)cc1", "Potency": "inactive"},
      {"molecule": "COc1ccc(OC)c(NC(=O)Nc2nc(C(N)CCc3ccccc3)cs2)c1", "note": "(centres undefined)", "Potency": "39.8 µM (active)"},
      {"molecule": "CCOC(=O)C1CCCN(Cc2ccc(OCc3ccccc3)c(OC)c2)C1", "note": "(centres undefined)", "Potency": "inactive"},
      {"molecule": "CN1CCN(c2ccccc2NC(=S)NC(=O)c2cc3ccccc3o2)CC1", "Potency": "39.8 µM (active)"},
      {"molecule": "C=CC[C@H](CC(=O)N(CCO)Cc1ccccc1)C(=O)N[C@H](COC(=O)[C@@H](CC=C)Cc1ccc(F)cc1)Cc1ccccc1", "Potency": "22.4 µM (active)"},
      {"molecule": "CCc1cc2c(-c3ccccc3)cc(=O)oc2cc1OC(=O)c1cccs1", "Potency": "inactive"},
      {"molecule": "Cc1cccc(NC(=O)NNC(=O)c2cc3ccccc3cc2O)c1C", "Potency": "inactive"},
      {"molecule": "Cc1ccc(Nc2nc(N)nc(CSc3nc4ccccc4s3)n2)cc1", "Potency": "39.8 µM (active)"},
      {"molecule": "C=CCNC(=O)/C(C#N)=C/c1c(N2CCN(c3ccccc3)CC2)nc2c(C)cccn2c1=O", "Potency": "inactive"},
      {"molecule": "COCc1cc(C)nc2sc(C(=O)Nc3ccccc3Br)c(N)c12", "Potency": "inactive"},
      {"molecule": "CCCCn1nc(NC(=O)CC)c2cc3cc(OC)ccc3nc21", "Potency": "inactive"},
      {"molecule": "CCCCn1nc(C(=O)Nc2cc(C(F)(F)F)ccc2N2CCOCC2)ccc1=O", "Potency": "39.8 µM (active)"},
      {"molecule": "O=C(NN=C1CCCC1)c1[nH]c2ccc(Cl)cc2c1-c1ccccc1", "Potency": "inactive"},
      {"molecule": "CCOc1ccc2nc(NCCNC(=O)CC)c(C#N)cc2c1", "Potency": "inactive"},
      {"molecule": "Cc1nc(N2CCCCCC2)c2ccccc2n1", "Potency": "inactive"},
      {"molecule": "COc1cc2c(cc1OC)CN(Cc1cc(=O)oc3c(C)c(C)ccc13)CC2", "Potency": "inactive"},
      {"molecule": "Cc1c(N(C(=O)Cc2cccs2)C2(C(=O)NC3CCCC3)CCCCC2)c(=O)n(-c2ccccc2)n1C", "Potency": "inactive"},
      {"molecule": "O=C(O)C1CCN(c2nc(-c3ccccc3)c3cc(Br)ccc3n2)CC1", "Potency": "inactive"},
      {"molecule": "COc1ccc(Nc2cnn(-c3nc4ccccc4s3)c(=O)c2Cl)cc1", "Potency": "25.1 µM (active)"},
      {"molecule": "N=c1c(C(=O)NC2CCCC2)cc2c(=O)n3ccccc3nc2n1C1CCCCC1", "Potency": "inactive"},
      {"molecule": "N=c1oc2cc(O)ccc2cc1C(=O)Nc1ccc(F)cc1", "Potency": "inactive"},
      {"molecule": "CC(=O)Nc1ccc(NC(=O)C(C)OC(=O)/C=C/c2cccs2)cc1", "note": "(centres undefined)", "Potency": "inactive"},
      {"molecule": "CC(=O)Nc1ccc(NC(=O)C(C)OC(=O)c2ccccc2C(=O)c2ccc(Cl)c([N+](=O)[O-])c2)cc1", "note": "(centres undefined)", "Potency": "39.8 µM (active)"},
      {"molecule": "C=CCC[C@H](Cc1ccc(F)cc1)C(=O)OC[C@H](Cc1c[nH]c2ccccc12)NC(=O)[C@@H](CC=C)CC(=O)N(CCO)Cc1ccccc1", "Potency": "22.4 µM (active)"},
      {"molecule": "Cc1cccc(C2=NN(c3ccc(Br)cc3)[C@@H](C(=O)N3CCOC3=O)[C@@H]2c2ccc(Cl)cc2)c1", "Potency": "inactive"},
      {"molecule": "C#CCNC(=O)C[C@@H]1C[C@@]2(C(=O)OCC)CCCC=C2N(CCCCCCCC)C1=O", "Potency": "20 µM (active)"},
      {"molecule": "Nc1c(Cl)c(Cl)nc(C(=O)OCC(=O)NCc2ccccc2)c1Cl", "Potency": "inactive"},
      {"molecule": "CCCCC(NC(=O)Cc1c(C)c2cc3c4c(oc3cc2oc1=O)CCCC4)C(=O)O", "note": "(centres undefined)", "Potency": "inactive"},
      {"molecule": "CC=Cc1cc2c(c(=O)o1)C(=O)C(O)C(C)O2", "note": "(centres undefined)", "Potency": "29.9 µM (active)"},
      {"molecule": "COc1ccccc1NCC(=O)N/N=C/c1sccc1C", "Potency": "inactive"},
      {"molecule": "CCOC(=O)c1c(NC(=O)c2ccc(S(=O)(=O)N(C)C3CCCCC3)cc2)sc2c1CCN(C(C)C)C2", "Potency": "inactive"},
      {"molecule": "O[C@H]1C[C@H](c2ccc(Cl)cc2)N(Cc2cccs2)C[C@@H]1n1cc(-c2ccc(F)cc2)nn1", "Potency": "25.1 µM (active)"},
      {"molecule": "CN(C)C(=O)CCc1ccc2c3c([nH]c2c1)[C@]1(C)[C@@H](C(=O)N2CCCCC2)C[C@H](CC(=O)NCC24C[C@H]5C[C@@H](C2)C[C@@H](C4)C5)C(=O)N1CC3", "Potency": "39.8 µM (active)"},
      {"molecule": "C=CCc1ccc(O)c(-c2ccc(O)c(CC=C)c2)c1", "Potency": "28.2 µM (active)"},
      {"molecule": "COc1ccc2sc(-c3ccc(N(C)C)cc3)c(C#Cc3cncn3C)c2c1", "Potency": "inactive"},
      {"molecule": "O=C(c1ccc(Br)cc1)C(CN1CCOCC1)c1ccccc1", "note": "(centres undefined)", "Potency": "29.9 µM (active)"},
      {"molecule": "Cc1ccc(Cc2c(-c3ccccc3)nc3cc(C)ccn23)cc1", "Potency": "22.4 µM (active)"},
      {"molecule": "CN(C)S(=O)(=O)c1ccc(Cl)c(C(=O)Nc2cccc([N+](=O)[O-])c2)c1", "Potency": "inactive"},
      {"molecule": "CC(C)(C)c1ccc(C(=O)NCCn2c(N)c(C#N)c3nc4ccccc4nc32)cc1", "Potency": "inactive"},
      {"molecule": "O=C1Nc2ccccc2/C1=C/c1c[nH]c(-c2ccccc2)n1", "Potency": "inactive"},
      {"molecule": "COc1ccc(C2C=C(c3ccc(Cl)cc3)Nc3nc(NC(=O)CCC(=O)O)nn32)cc1", "note": "(centres undefined)", "Potency": "inactive"},
      {"molecule": "COc1ccc(C)cc1NC(=O)c1cc(-c2ccccc2)nc2c1cnn2C(C)C", "Potency": "inactive"},
      {"molecule": "COc1cccc(NC(=O)C2CCOC2=O)c1", "note": "(centres undefined)", "Potency": "inactive"}
    ]}
  ]
}
